CSC inhib = cancer stem cell viability inhibitors, primary screen, luminescence; inhibition, % at 7.5 µM; 1.1% of 300,000 active; AID 2717, 2010; cancer stem cell-like cells viability; in the data active = inhibition above about 75%; tested in HMLE shEcad cells
PP5 primary = PP5 phosphatase inhibitors, primary screen, biochemical, fluorescence. 0.18% of 320,000 active. Serine/threonine-protein phosphatase 5 (Homo sapiens), P53041. inhibition, % at 6.7 µM. purified PP5c, OMFP substrate fluorescence;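 active = inhibition above the campaign's mean inhibition across all tested compounds plus 3 SD, cut at about 9.5% in these data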;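 note: 0% = DMSO only and 100% = 100 µM cantharidin control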
Target sequence (P53041 whole entry, looked up): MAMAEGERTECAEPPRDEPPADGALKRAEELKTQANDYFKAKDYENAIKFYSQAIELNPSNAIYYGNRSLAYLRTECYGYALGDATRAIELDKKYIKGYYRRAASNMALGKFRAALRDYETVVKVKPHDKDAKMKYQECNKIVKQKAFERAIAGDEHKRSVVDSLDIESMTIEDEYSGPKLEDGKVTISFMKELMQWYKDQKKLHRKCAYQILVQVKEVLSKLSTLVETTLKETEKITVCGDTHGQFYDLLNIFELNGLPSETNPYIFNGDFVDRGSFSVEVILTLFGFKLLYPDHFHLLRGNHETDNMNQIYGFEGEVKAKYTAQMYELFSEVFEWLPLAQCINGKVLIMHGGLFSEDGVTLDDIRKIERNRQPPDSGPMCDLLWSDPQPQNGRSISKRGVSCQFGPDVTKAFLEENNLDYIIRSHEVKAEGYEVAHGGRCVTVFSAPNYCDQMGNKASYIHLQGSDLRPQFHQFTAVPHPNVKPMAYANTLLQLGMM
Beta cell apopt = inhibitors of cytokine-induced beta cell apoptosis, primary screen, luminescence; INS-1E cytokine-induced death, ATP luminescence, 48 h; percent of positive-control rescue, neutral wells zero; 0.8% of 300,000 active; protection from apoptosis, % (concentration not given with the values);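 active = Every replicate reaches about 75%, or at least half do and their mean reaches it too, limit read from the data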;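 note: 0% = cytokine-treated negative control wells and 100% = positive control rescue; higher means more ATP so stronger rescue from cytokine killing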
PP1 counter = PP1-alpha phosphatase inhibitors, primary screen, counter-screen for PP5 inhibitor project, biochemical, fluorescence, OMFP substrate, single point; purified PP1alpha; inhibition, % at 6.7 µM; 0.9% of 320,000 active; AID 2235, 2010;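 active = inhibition above the mean inhibition of all tested compounds plus 3 SD, computed separately for each screening campaign, cut at about 15% in these data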
SKKanGAS inh = S. pyogenes SKKanGAS growth inhibitors in kanamycin, primary screen, streptokinase expression inhibitor project, SKKanGAS strain, BacTiter-Glo luminescence | 6 h | inhibition, % at 7.5 µM | 1.3% of 300,000 active;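 active = mean replicate score, as percent of positive control median, at least 50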;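 note: strain carries kanamycin resistance gene driven by streptokinase promoter and grows in 40 µg/ml kanamycin; loss of luminescence reflects streptokinase promoter inhibition or plain growth inhibition; 0% = median of DMSO wells and 100% = positive control at its reference dose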
Active calls of the source: *; ? = inconclusive; · = not tested or not shown; + = active, no number. A selection: hits, their analogues and other compounds. The true share with any hit is near 3.1%.

SMILES	CSC inhib	PP5 primary	Beta cell apopt	PP1 counter	SKKanGAS inh
O=c1[nH]c2ccccc2c(O)c1-c1ccccc1[N+](=O)[O-]	-8	2	-4	-1	0
CCCCOc1ccc(C(=O)NNC(=S)NC(=O)CC)cc1	47	2	79*	-2	97*
COc1ccc(C(=O)Nc2ccc(N3CCN(C(=O)C(C)C)CC3)cc2)cc1[N+](=O)[O-]	-14	2	2	-2	13
O=C(O)CCn1cc(/C=C\C(=O)c2ccc(Cl)cc2)c(-c2cccc(Br)c2)n1	55	1	-12	7	79*
Cc1oc2c(CN3CCCCC3)c(O)ccc2c(=O)c1-c1ccc(Cl)cc1	-15	-3	-7	1	-1
COc1ccc(N2CC(C(=O)Nc3nnc(SCc4ccccn4)s3)CC2=O)cc1 (stereo not given)	30	0	-2	4	5
Cc1ccc(/C=C\c2nccc3c2[nH]c2ccccc23)cc1	83*	0	5	9	47
COc1ccc(/C=C/C(=O)c2c(C)nc3ccccn23)cc1	-6	-1	·	-6	51*
O=C(/C=C/c1ccccc1[N+](=O)[O-])Nc1cccnc1	-11	0	-9	-3	-9
Oc1[nH]c(=S)sc1/C=C1\C(c2ccccc2)=Nc2ccccc21	48	0	-4	1	76*
CC1=NOC(=O)/C1=C\c1ccc(-c2ccc(Cl)cc2Cl)o1	·	·	·	·	70*
CCN(CC)C(=O)C1CCCN(c2ccc([N+](=O)[O-])cc2/C=N/NC(=O)c2cccc(Br)c2)C1 (stereo not given)	-4	4	19	17*	6
O=[N+]([O-])c1ccc(NC(=S)NCCc2ccc(Cl)cc2)cc1	196*	6	87*	7	98*
COc1ccc(-c2sc3ccc(OC)cc3c2-c2ccc(OC)c(F)c2)cc1	46	1	4	1	·
C/C(=N\Nc1ccc2nncn2n1)c1ccco1	-11	0	-2	-7	0
COc1cc(-c2nc3c4ccccc4nc(=S)n3[nH]2)cc(OC)c1OC	-20	2	23	1	34
COc1cc(NS(=O)(=O)c2ccc(N/C=C(\C#N)c3nc4cc(Cl)ccc4o3)cc2)nc(OC)n1	95*	0	22	6	28
COc1ccc(OC(=O)c2cnc3n(c2=O)CCS3)cc1	1	-1	-8	-2	6
CC(C)c1nnc(NC(=O)CCC(=O)NC2CCCc3ccccc32)s1 (stereo not given)	-18	-2	·	-6	2
COc1ccc(CCNCC(O)COc2c(C)cccc2C)cc1OC (stereo not given)	-3	·	0	·	2
CC(C)Oc1ccc2c(=O)c(-c3ccccc3)coc2c1	3	3	7	-2	-5
CCc1ccc(NC(=O)c2nc(S(=O)(=O)Cc3ccccc3)ncc2Cl)cc1	105*	0	72	5	46
CCOC(=O)c1c(NC(=S)NCC2CCCO2)sc(C)c1C (stereo not given)	-10	4	·	2	-3
CC(C)c1ccc2c(c1)C1(NN=C(c3ccccc3)S1)C(=O)N2 (stereo not given)	116*	3	74	16*	99*
CC(OC(=O)c1ccc(NC(=O)CC#N)cc1)C(=O)NC(=O)NC1CCCCC1 (stereo not given)	1	3	·	12	59*
SMILES	CSC inhib	PP5 primary	Beta cell apopt	PP1 counter	SKKanGAS inh
C=C(NC(=O)C(=C)NC(=O)c1csc(C2=NC3c4csc(n4)C4NC(=O)c5csc(n5)C([C@@](C)(O)C(C)O)NC(=O)C5CSC(=N5)/C(=C\C)NC(=O)C(C(C)O)NC(=O)c5csc(n5)[C@]3(CC2)NC(=O)C(C)NC(=O)C(=C)NC(=O)C(C)NC(=O)C(C(C)CC)NC2C=Cc3c(C(C)O)cc(nc3C2O)C(=O)OC4C)n1)C(N)=O (stereo not given in full)	80*	1	-9	8	·
O=C(COC(=O)c1nc(Cl)c(Cl)c(Cl)c1Cl)NCc1ccccc1	·	2	·	1	·
C/C(CCN1CCCCc2nc(C)c(C)cc21)=N\O[C@@H](C)CN1CCCCc2nc(C)c(C)cc21	30	4	-7	0	0
FC(F)(F)c1cc(-c2ccccc2)nc(-n2cc(Cl)cn2)n1	11	3	5	2	-8
O=C(Nc1ccc([N+](=O)[O-])cc1)Nc1ccc(Cl)cc1F	-6	3	108*	-2	58*
CC(C)COc1ccc(-c2nn(-c3ccccc3)cc2/C=C2/SC(=S)N(CC(=O)O)C2=O)cc1	+	0	-3	12	72*
CC(C)P(=O)(c1cccc(C(=O)O)c1)C(C)C	-14	0	-3	-2	3
Cc1ccc(CCNC(=O)C2CCN(S(=O)(=O)N3CCOCC3)CC2)cc1	-7	-1	-2	-7	17
CCOC(=O)CS(=O)(=O)c1nc(-c2ccccc2)cc(C(F)(F)F)n1	99*	4	96*	1	-12
CC(NC(=O)c1ccc([N+](=O)[O-])o1)C12CC3CC(CC(C3)C1)C2 (stereo not given)	97*	-4	·	-12	57*
Cn1c(=NC(=O)c2ccc(S(=O)(=O)N3CCCc4ccccc43)cc2)sc2cc(S(C)(=O)=O)ccc21	0	1	12	-1	3
C#CCOCCOCCOCCNc1nc(N2CCN(C(=O)[C@H](Cc3ccc(O)cc3)n3cc([C@@H](N)CC(C)C)nn3)CC2)nc(N2CCN(C(=O)[C@H](Cc3cc4ccccc4[nH]3)n3cc([C@@H](N)CC(C)C)nn3)CC2)n1	-24	1	-6	11	-7
CCOC(=O)C1=C(c2ccccc2)O/C(=C(/C#N)C(F)(F)F)S1	56	3	116*	-2	10
C/C(=C/CCC(C)[C@H]1CC[C@@]2(C)C3=C(CC[C@]12C)[C@@]1(C)CCC(=O)C(C)(C)[C@@H]1CC3)C(=O)O (stereo not given in full)	8	0	1	-2	105*
Cc1ccc(C)c(OCC(=O)N(C)CC(=O)Nc2ccc(Cl)c(C(F)(F)F)c2)c1	·	8	-5	5	·
CCc1c(C(=O)NNC(=O)Nc2ccc3c(c2)OCO3)csc1C	-14	·	-1	·	3
Cc1ccnc(N2C(=O)c3cccc4c([N+](=O)[O-])ccc(c34)C2=O)c1	121*	2	18	-3	-3
NC(=O)c1cc[n+](CC(=O)c2ccc(NC(=O)c3ccccc3)cc2)cc1	-12	1	-11	-4	-8
COCC(=O)/C=C1\Sc2ccccc2N1C	-8	-1	-3	-7	-8
C/C(=N\O)C1(C)N(O)C(C)(C)C(c2ccco2)=[N+]1[O-] (stereo not given)	·	-1	-3	0	4
COc1ccc(C(=O)NNC(=S)NC(=O)c2ccco2)cc1	8	3	29	-4	81*
Cc1cc(C)cc(NC(=O)/C(C#N)=C/c2cn(CC(=O)NCc3ccco3)c3ccccc23)c1	40	0	101*	4	-6
O=C1CC(=Nc2ccccc2)NN1c1ccccc1	130*	3	21	-1	18
O=C(NC(=S)NNC(=O)c1ccco1)c1ccc(Br)cc1	9	-1	4	13	55*
O=C(NCCc1ccccn1)c1ccc(OC2CCN(Cc3ccccn3)CC2)cc1	-2	4	-2	-5	?
CCCCCc1cc(=O)oc2c(C(CCN3CCCC3)c3cc(OC)c(OC)c(OC)c3)c(OC)cc(OC)c12 (stereo not given)	52	-1	44	1	7
CC(C)CCC(CCNCc1ccccn1)c1ccc(Cl)cc1 (stereo not given)	18	3	31	6	51*

Compound activity: PubChem BioAssay, several laboratories
